Results published in publication PMC5540273 (PLoS ONE, 2017).

Key:
Details in all cases: concentration: 1 μM, replicates: in singlicate; n = 1
[1] = tested on: ACVR2B
[2] = tested on: ACVRL1
[3] = tested on: T1, ADCK3
T1 construct: gene CABC1

[4] = tested on: ADCK4
[5] = tested on: AKT1
[6] = tested on: AKT2
[7] = tested on: AKT3
[8] = tested on: ALK
[9] = tested on: T2, AMPK-alpha1
T2 construct: gene PRKAA1

[10] = tested on: T3, AMPK-alpha2
T3 construct: gene PRKAA2

[11] = tested on: ANKK1
[12] = tested on: T4, ARK5
T4 construct: gene NUAK1

[13] = tested on: T5, ASK1
T5 construct: gene MAP3K5

[14] = tested on: T6, ASK2
T6 construct: gene MAP3K6

[15] = tested on: AURKA
[16] = tested on: AURKB
[17] = tested on: AURKC
[18] = tested on: AXL
[19] = tested on: T7, BIKE
T7 construct: gene BMP2K

[20] = tested on: BLK
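Also: KINOMEscan kinase panel screen.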

SMILES | %Inh [1] | %Inh [2] | %Inh [3] | %Inh [4] | %Inh [5] | %Inh [6] | %Inh [7] | %Inh [8] | %Inh [9] | %Inh [10] | %Inh [11] | %Inh [12] | %Inh [13] | %Inh [14] | %Inh [15] | %Inh [16] | %Inh [17] | %Inh [18] | %Inh [19] | %Inh [20]
Cc1cc(NCC(c2ccccc2)c2ccccc2)nc(NCc2ccc(C(F)(F)F)cc2)n1 [GW497681] | 0% | 0% | 10% | 86% | 0% | 0% | 0% | 3% | 0% | 0% | 9% | 13% | 0% | 0% | 7% | 15% | 8% | 0% | 0% | 25%
CS(=O)(=O)c1ccc(-c2c(-c3ncn[nH]3)sc(N3CCOCC3)c2C#N)cc1 | 0% | 8% | 3% | 0% | 1% | 15% | 0% | 9% | 22% | 8% | 0% | 1% | 0% | 0% | 22% | 0% | 2% | 0% | 6% | 8%
O=C(O)COc1ncnc2cc(-c3ccc4[nH]ncc4c3)sc12 | 0% | 6% | 0% | 0% | 0% | 22% | 17% | 0% | 13% | 18% | 12% | 0% | 0% | 0% | 45% | 28% | 0% | 21% | 0% | 1%
Cl.Oc1ccc(-c2nc(-c3ccccc3)[nH]c2-c2ccncc2)cc1 [SB-428218] | 13% | 0% | 5% | 82% | 0% | 18% | 0% | 44% | 0% | 0% | 10% | 62% | 24% | 0% | 0% | 32% | 0% | 0% | 0% | 58%
O=C(Nc1n[nH]c2nc(-c3nccs3)c(Br)cc12)C1CC1 [SB-742251] | 11% | 0% | 15% | 19% | 0% | 1% | 0% | 26% | 10% | 8% | 0% | 0% | 4% | 21% | 0% | 31% | 13% | 15% | 36% | 0%
CS(=O)(=O)c1ccc(-c2nc3n(c2-c2ccncc2)CCC3)cc1 [SKF-105942] | 0% | 0% | 11% | 58% | 0% | 100% | 0% | 28% | 24% | 0% | 0% | 8% | 11% | 0% | 0% | 34% | 0% | 0% | 3% | 9%
COc1ccc(C2=C(Nc3cccc(C(=O)O)c3)C(=O)NC2=O)cc1 [SB-390765] | 0% | 1% | 0% | 0% | 1% | 0% | 14% | 2% | 23% | 2% | 6% | 5% | 9% | 21% | 18% | 26% | 0% | 19% | 18% | 0%
CC(=O)Nc1nc2cnc(Nc3cc(NC(=O)c4cccc(CCC#N)c4)ccc3C)nc2s1 | 0% | 15% | 4% | 0% | 17% | 33% | 0% | 0% | 8% | 7% | 0% | 7% | 0% | 16% | 12% | 18% | 7% | 0% | 10% | 0%
Cc1c(O)cccc1Nc1ccnc2ccc(C(F)(F)F)cc12.Cl [GW466413] | 85% | 43% | 0% | 81% | 0% | 0% | 1% | 25% | 12% | 16% | 0% | 10% | 0% | 0% | 0% | 34% | 0% | 1% | 4% | 66%
COc1cccc(NC(=O)NC2CCN(c3ccnc(Nc4ccc(F)cc4)n3)C2)c1 (stereo not drawn) [GSK1379721] | 4% | 0% | 1% | 22% | 0% | 0% | 0% | 24% | 0% | 0% | 4% | 9% | 8% | 4% | 21% | 0% | 8% | 0% | 0% | 0%
Cn1ccc2ncnc(Oc3ccc(Nc4nc5ccccc5[nH]4)cc3)c21 | 0% | 0% | 0% | 0% | 0% | 16% | 0% | 0% | 7% | 0% | 0% | 14% | 0% | 0% | 0% | 95.2% | 3% | 0% | 0% | 0%
CCCc1ccc(S(=O)(=O)NC2CCN(c3ccnc(Nc4ccc(F)cc4)n3)C2)cc1 (stereo not drawn) [GSK1379715] | 0% | 0% | 14% | 34% | 0% | 100% | 0% | 32% | 6% | 0% | 0% | 0% | 2% | 0% | 0% | 29% | 5% | 12% | 0% | 0%
Cc1ccc(NC(=O)Nc2cc(C(C)(C)C)nn2-c2ccccc2)cc1 [GSK1014915] | 5% | 5% | 25% | 25% | 0% | 14% | 20% | 28% | 0% | 11% | 0% | 0% | 1% | 22% | 0% | 17% | 18% | 2% | 22% | 20%
CCn1c(-c2ccccn2)nc2cnccc21 [SB-736398] | 0% | 0% | 56% | 6% | 0% | 19% | 0% | 34% | 5% | 10% | 0% | 0% | 17% | 0% | 0% | 3% | 7% | 12% | 16% | 9%
Cn1cncc1-c1ccc2ncnc(Nc3ccc(OCc4ccccc4)cc3)c2c1 [GW320571] | 16% | 23% | 27% | 15% | 0% | 20% | 10% | 21% | 35% | 20% | 0% | 72% | 16% | 7% | 0% | 100% | 38% | 10% | 23% | 13%
COc1cc2nccc(Nc3ccc(NC(=O)c4ccc(C)cc4)c(O)c3)c2cc1OC.Cl [GW440132] | 0% | 0% | 10% | 41% | 0% | 1% | 0% | 6% | 0% | 0% | 0% | 0% | 0% | 0% | 7% | 50% | 57% | 0% | 7% | 95.5%
Clc1cc(Cl)cc(Nc2ccnc(Nc3cc(Cl)cc(Cl)c3)n2)c1 [GSK175726] | 39% | 43% | 31% | 3% | 0% | 0% | 0% | 18% | 18% | 0% | 18% | 8% | 4% | 3% | 90% | 0% | 13% | 2% | 8% | 6%
CN(C)CCN(C)C(=O)c1cc(-c2ccncc2)c(-c2ccc(Cl)c(O)c2)o1.Cl.Cl [SB-710397] | 9% | 0% | 11% | 45% | 0% | 0% | 0% | 29% | 0% | 0% | 0% | 0% | 18% | 0% | 0% | 9% | 0% | 8% | 13% | 12%
Cc1cccc(-c2nc(Nc3ccncc3)c3ccccc3n2)n1 [GW855857] | 36% | 65% | 27% | 0% | 20% | 0% | 0% | 0% | 0% | 12% | 0% | 0% | 0% | 0% | 0% | 10% | 0% | 7% | 1% | 1%
Cc1ccccc1-n1cnc2c(N)ncnc21 [SKF-97510] | 0% | 0% | 8% | 0% | 8% | 0% | 0% | 0% | 0% | 0% | 0% | 0% | 7% | 0% | 0% | 0% | 0% | 0% | 0% | 9%
Cn1ccc2ncnc(Oc3ccc(NC(=O)Nc4ccccc4)cc3)c21 | 0% | 0% | 12% | 5% | 13% | 0% | 0% | 0% | 0% | 2% | 0% | 4% | 16% | 0% | 15% | 93.7% | 84% | 0% | 0% | 2%
